Test in all cases: phage ELISA signal ratio (GST-PRM binding over GST background); higher = stronger binding of peptide-phage to the PRM
(ELISA stands for enzyme-linked immunosorbent assay.)

In assay [1] the target is PLEK2 238-353 PH (domain begin residue: 238, domain end residue: 353). In outline: (§1)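 Human peptide recognition domains were expressed in 96-well plates as fusions to the C-terminus of glutathione S-transferase (GST) and selected against an M13 phage library displaying randomized hexadecapeptides, cysteine-free and glycine-flanked, on the gene-8 major coat protein. Five selection rounds were run, and approximately 48 individual clones from rounds 4 and 5 were tested by phage ELISA. Each value is the ELISA signal on the GST-domain fusion divided by the signal on GST alone. Positive clones were sequenced.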

For assay [2], the target named is PDCD6 23-191 EF-hand_5+EF-hand_7 (domain begin residue: 23, domain end residue: 191), O75340. In a few lines: as §1
For assay [3], the target named is T1, PPARG 233-505 Hormone_recep (domain begin residue: 233, domain end residue: 505), P37231.
T1 chain: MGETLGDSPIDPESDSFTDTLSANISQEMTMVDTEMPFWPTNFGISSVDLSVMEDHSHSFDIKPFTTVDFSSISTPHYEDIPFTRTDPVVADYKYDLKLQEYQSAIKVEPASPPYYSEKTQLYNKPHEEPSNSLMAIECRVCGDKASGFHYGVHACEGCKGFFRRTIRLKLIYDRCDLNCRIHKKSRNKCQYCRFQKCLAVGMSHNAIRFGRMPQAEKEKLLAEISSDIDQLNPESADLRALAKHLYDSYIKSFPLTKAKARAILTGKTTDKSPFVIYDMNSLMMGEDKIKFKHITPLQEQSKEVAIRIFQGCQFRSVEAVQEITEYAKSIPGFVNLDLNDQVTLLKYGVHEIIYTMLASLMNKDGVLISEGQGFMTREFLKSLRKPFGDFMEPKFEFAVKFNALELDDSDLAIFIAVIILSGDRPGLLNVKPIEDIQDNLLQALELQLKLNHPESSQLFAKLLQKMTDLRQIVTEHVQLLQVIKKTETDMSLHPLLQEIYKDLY
In outline:
as §1

Assay [4] has as its target T2, PLEK 120-231 DEP (domain begin residue: 120, domain end residue: 231), P08567.
T2 chain: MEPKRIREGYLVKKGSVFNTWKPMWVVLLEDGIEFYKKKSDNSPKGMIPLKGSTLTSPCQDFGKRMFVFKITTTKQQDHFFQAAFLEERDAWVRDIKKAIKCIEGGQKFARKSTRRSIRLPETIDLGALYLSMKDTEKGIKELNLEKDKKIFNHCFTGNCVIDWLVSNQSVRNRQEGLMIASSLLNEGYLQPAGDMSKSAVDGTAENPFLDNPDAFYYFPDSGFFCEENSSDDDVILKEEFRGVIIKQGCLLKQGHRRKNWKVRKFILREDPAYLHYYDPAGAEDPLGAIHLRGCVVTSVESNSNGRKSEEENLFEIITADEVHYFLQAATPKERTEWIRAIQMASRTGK
In outline: as §1

The target in assay [5] is PLEK2 123-229 DEP (domain begin residue: 123, domain end residue: 229). In a few lines:
as §1

In assay [6] the target is PHF19 190-255 PHD (domain begin residue: 190, domain end residue: 255), Q5T6S3. In a few lines: as §1
Assay [7] addresses PIKFYVE 347-450 DEP (domain begin residue: 347, domain end residue: 450), Q9Y2I7. In outline: as §1
Assay [8] has as its target T3, PDCD6IP 3-392 BRO1 (domain begin residue: 3, domain end residue: 392), Q8WUM4.
T3 chain: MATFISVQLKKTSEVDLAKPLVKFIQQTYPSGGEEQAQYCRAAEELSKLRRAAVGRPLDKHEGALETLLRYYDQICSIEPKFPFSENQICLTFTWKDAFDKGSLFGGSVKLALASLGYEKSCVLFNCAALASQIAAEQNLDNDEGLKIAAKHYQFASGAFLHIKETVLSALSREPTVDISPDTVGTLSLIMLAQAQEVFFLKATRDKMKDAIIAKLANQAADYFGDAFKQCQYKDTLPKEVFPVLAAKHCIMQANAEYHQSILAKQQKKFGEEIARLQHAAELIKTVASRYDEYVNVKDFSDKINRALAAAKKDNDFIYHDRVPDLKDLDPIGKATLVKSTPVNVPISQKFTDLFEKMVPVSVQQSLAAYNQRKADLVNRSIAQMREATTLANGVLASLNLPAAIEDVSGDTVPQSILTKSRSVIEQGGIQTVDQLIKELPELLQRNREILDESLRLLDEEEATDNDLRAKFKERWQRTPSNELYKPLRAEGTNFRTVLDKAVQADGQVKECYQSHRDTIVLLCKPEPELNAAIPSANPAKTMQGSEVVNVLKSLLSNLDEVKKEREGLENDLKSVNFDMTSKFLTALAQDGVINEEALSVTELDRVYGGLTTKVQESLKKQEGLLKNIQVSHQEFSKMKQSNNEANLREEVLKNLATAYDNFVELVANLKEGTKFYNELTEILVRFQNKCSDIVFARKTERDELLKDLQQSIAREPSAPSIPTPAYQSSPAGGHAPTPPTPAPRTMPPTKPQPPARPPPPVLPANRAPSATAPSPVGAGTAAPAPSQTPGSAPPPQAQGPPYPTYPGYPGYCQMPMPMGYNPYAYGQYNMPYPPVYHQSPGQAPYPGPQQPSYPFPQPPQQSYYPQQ
In outline: as §1

From the supplement of paper PMC7724964 come the findings set out here.

Chain of PDCD6 23-191 EF-hand_5+EF-hand_7 (domain begin residue: 23, domain end residue: 191), O75340 (O75340 whole entry): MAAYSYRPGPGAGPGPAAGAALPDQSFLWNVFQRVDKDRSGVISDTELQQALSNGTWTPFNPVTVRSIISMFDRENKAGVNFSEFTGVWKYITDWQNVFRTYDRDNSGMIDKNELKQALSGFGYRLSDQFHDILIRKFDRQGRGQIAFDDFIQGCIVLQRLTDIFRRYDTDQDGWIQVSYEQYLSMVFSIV
Chain of PIKFYVE 347-450 DEP (domain begin residue: 347, domain end residue: 450), Q9Y2I7 (Q9Y2I7 whole entry): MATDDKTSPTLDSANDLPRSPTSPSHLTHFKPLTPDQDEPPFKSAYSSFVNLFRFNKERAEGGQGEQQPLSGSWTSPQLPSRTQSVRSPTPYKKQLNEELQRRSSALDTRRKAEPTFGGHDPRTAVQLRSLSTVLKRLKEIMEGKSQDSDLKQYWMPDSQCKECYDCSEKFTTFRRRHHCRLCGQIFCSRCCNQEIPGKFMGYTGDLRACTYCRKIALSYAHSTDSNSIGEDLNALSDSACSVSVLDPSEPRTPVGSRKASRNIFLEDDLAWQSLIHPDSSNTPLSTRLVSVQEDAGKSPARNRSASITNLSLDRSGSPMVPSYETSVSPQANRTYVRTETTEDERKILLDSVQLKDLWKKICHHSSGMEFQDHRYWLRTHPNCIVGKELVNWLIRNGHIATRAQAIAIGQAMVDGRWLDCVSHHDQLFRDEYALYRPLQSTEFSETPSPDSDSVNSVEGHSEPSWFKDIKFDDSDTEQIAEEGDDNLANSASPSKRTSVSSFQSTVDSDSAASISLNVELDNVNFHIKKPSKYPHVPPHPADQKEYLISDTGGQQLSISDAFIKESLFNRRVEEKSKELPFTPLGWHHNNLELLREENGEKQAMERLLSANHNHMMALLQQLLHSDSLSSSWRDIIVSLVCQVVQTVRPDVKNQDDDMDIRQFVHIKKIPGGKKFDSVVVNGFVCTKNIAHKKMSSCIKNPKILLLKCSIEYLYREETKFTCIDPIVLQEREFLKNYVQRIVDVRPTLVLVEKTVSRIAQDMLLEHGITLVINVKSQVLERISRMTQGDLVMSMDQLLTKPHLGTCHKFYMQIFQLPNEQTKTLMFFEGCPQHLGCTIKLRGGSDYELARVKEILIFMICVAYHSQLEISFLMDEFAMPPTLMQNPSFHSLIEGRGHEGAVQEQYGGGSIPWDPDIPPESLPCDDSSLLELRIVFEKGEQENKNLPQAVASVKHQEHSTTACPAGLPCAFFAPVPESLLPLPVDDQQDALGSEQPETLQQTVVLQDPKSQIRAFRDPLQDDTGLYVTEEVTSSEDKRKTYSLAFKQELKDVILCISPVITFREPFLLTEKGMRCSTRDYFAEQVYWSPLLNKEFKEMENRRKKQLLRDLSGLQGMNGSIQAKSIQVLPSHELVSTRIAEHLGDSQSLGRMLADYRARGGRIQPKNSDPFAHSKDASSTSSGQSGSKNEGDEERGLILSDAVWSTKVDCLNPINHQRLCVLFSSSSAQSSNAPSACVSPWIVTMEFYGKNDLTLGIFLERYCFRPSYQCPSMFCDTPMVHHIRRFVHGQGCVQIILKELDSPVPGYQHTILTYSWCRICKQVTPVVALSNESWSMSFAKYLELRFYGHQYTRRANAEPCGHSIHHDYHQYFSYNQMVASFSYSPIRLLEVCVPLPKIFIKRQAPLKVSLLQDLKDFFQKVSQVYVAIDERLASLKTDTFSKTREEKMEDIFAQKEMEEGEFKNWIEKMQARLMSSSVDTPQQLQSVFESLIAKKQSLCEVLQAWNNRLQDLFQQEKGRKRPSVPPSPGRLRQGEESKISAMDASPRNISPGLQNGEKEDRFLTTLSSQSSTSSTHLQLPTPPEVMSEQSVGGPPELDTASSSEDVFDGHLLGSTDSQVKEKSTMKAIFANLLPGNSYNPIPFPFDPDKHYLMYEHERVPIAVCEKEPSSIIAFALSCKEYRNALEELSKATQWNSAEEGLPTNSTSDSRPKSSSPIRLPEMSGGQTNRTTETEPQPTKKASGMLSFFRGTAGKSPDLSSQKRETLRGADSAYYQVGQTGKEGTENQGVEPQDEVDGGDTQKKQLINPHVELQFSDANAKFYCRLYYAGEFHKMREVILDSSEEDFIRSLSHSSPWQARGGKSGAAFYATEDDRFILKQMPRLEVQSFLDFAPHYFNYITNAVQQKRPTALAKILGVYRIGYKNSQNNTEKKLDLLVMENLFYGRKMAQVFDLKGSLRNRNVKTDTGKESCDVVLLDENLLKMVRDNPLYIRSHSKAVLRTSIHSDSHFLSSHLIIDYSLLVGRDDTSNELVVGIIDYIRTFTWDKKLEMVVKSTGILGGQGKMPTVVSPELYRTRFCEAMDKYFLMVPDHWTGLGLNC

As for MHSELNWWEAMQWDSW, the “phage ELISA signal ratio” value in assay [1] stood at 4.7. For QNGTPMPGWAPWVLEV, the “phage ELISA signal ratio” value in assay [2] was 34.1. On to DGKHWADFYSAFPMLA, for which the “phage ELISA signal ratio” value in assay [1] is 31.8. Regarding ASGEHAVGWQDWVWIS, in assay [2], the “phage ELISA signal ratio” value turned out to be 31.1. As for DFNAHWLEWHAQHVAL, the “phage ELISA signal ratio” value in assay [1] is 28.5. In the case of DSHYGWAEWVLQGPVA, the “phage ELISA signal ratio” value in assay [2] was 35.1. Regarding QDLESWWWSEHLSNIM, the “phage ELISA signal ratio” value in assay [3] stood at 14.3. Regarding VSYGWAHWTMEQGEDA, the “phage ELISA signal ratio” value in assay [2] was 28.1. On to EPLNYGWEGWLLDGWS, for which, in assay [2], the “phage ELISA signal ratio” value was 28.8. For LQTYDWWADVMDHVLN, the “phage ELISA signal ratio” value in assay [4] was determined as 4.42. YLTWWYDPDHPDWATV: in assay [5], the “phage ELISA signal ratio” value is 6.35. With RPDIMERLQQLMVWHG, the “phage ELISA signal ratio” value in assay [4] was determined as 4.13. In the case of DIPPESYGWAPWVWQV, the “phage ELISA signal ratio” value in assay [2] is 35.3. EFEMDFWEMWNAWLSQ: in assay [5], the “phage ELISA signal ratio” value amounted to 14.9. Regarding VEQFPYGWADWVHEIV, the “phage ELISA signal ratio” value in assay [2] was 31.3.

Turning to EEMQQLGPFYGWQDWV, in assay [2], the “phage ELISA signal ratio” value came to 30.5. The same measure, in the same setting: for ADYPFEVWQAWVFEEV the value was 36.3; for YPEFAHYGFADWIYAS, 30.4; for YPYGWQQWVWESEQVQ, 27.1.

WVEYGWQDWVTKFDQQ: the “phage ELISA signal ratio” value in assay [2] came out at 27.1. WADWVFQENEKWDLFV: in assay [2], the “phage ELISA signal ratio” value came to 29.1. Take FDQLMHEAYTQWQSQQ: the “phage ELISA signal ratio” value in assay [4] stood at 31.5.

Regarding LQVEYGWAEWTWIGAD, the “phage ELISA signal ratio” value in assay [2] came to 27.2.

For the molecule YGWDWEFLEGLQYGKV, the “phage ELISA signal ratio” value in assay [2] is 32.4. For the molecule WNWENVWWLDQTHPLW, the “phage ELISA signal ratio” value in assay [5] amounted to 10.1.

For the molecule MEAPHWVWPPDGYALR, in assay [6], the “phage ELISA signal ratio” value was 6.23. For the molecule YALPYEWMWMTDLIQE, the “phage ELISA signal ratio” value in assay [7] amounted to 3.03. Take FDAYWQDLYMMDLDSF: the “phage ELISA signal ratio” value in assay [8] is 19.8.

In the case of YGWDPFLENISWSWQA, the “phage ELISA signal ratio” value in assay [2] was 33.4. Take QNDGMDKAWVFWHEPT: the “phage ELISA signal ratio” value in assay [1] stood at 20.8. For the molecule LNDHWVAWHLMKNEIQ, the “phage ELISA signal ratio” value in assay [1] worked out at 14.3. Take WDYMSEEESIRYLIEW: in assay [8], the “phage ELISA signal ratio” value amounted to 27.3. EIEPWWWDPHHENWAM: the “phage ELISA signal ratio” value in assay [5] stood at 7.12. QTDYAYGFYPFIEQHF: the “phage ELISA signal ratio” value in assay [2] came out at 32.3. DVAWHVPWEQYFEQET: the “phage ELISA signal ratio” value in assay [8] turned out to be 16.8. In the case of TPGDLIDFSTLTFYYV, the “phage ELISA signal ratio” value in assay [6] came out at 7.11. For WNWENVWGLDQTHPLW, the “phage ELISA signal ratio” value in assay [5] amounted to 3.15.

For the molecule FQEVTMYGWRPEYLSD, the “phage ELISA signal ratio” value in assay [2] was found to be 27.7. Consider MNEHWTEWYWQSQNFV, for which the “phage ELISA signal ratio” value in assay [1] was found to be 20.4.

For WEEDFWTGLHFLNNAE, in assay [8], the “phage ELISA signal ratio” value worked out at 25.5.

Take IVALESPYGWQDWVTT: in assay [2], the “phage ELISA signal ratio” value was 28.1. As for MSGITDWWENPAYWSW, the “phage ELISA signal ratio” value in assay [1] worked out at 3.86. Still for that read-out and setting: to DQVLKWNEHWHEWLQA belongs 26.3; to SIKHWEQFYASQPPQI, 16.2. On the same count and under the same terms, for EDVELLNKHWYDWAQV the value was 25; for DINVTSDMNQHWMQWS, 33.1. For the molecule PDFWWQQQMADIMQWR, the “phage ELISA signal ratio” value in assay [5] was 21.4. As to AEEHSMSLMSLLLAPS, the “phage ELISA signal ratio” value in assay [3] amounted to 5.77. Turning to AAQYGWQDWVMVPESM, in assay [2], the “phage ELISA signal ratio” value came to 32.8. As to WFDEGMWEVINQYNSL, the “phage ELISA signal ratio” value in assay [4] came to 21.9. Consider GPEMWNLHWQDWYNEV, for which the “phage ELISA signal ratio” value in assay [1] worked out at 28.3.

KLEMYQGTIPYGNYWP: the “phage ELISA signal ratio” value in assay [6] is 6.64. Regarding DHWDAFYTWQKQNYLD, in assay [1], the “phage ELISA signal ratio” value was found to be 36.8. Take VPVYGWDPGLWDGHAL: in assay [2], the “phage ELISA signal ratio” value was found to be 35.1. TLTATDWWEEWNWGEN: in assay [1], the “phage ELISA signal ratio” value turned out to be 20.9. On the same count and under the same terms, for WEDWTYWNDHLHLSPE the value was 8.15. For the molecule MNHAQIQSPLLWSLLW, in assay [3], the “phage ELISA signal ratio” value was determined as 11.6.
